We go through 103 compounds from PubChem BioAssay AID1209 (Sanford-Burnham Center for Chemical Genomics, 2008).

About 810 (0.43%) of roughly 190,000 compounds were called active. The entries come from a sample that favours actives as a whole. Unmarked numbers belong to inactive results. Rule as the data show it: active = inhibition above about 50%; inactive = the rest.

The target in this experiment is Mannose-6-phosphate isomerase (Homo sapiens) (UniProt P34949). The experiment in a line: inhibitors of human PMI, primary screen, biochemical, fluorescence intensity, coupled assay (AID 1209).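 Also: plate controls were DMSO vehicle for no effect and wells lacking substrate for full effect.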 Particulars: purified PMI enzyme, at 20 µM, stronger effect = higher value.
Sequence of Mannose-6-phosphate isomerase (Homo sapiens) (P34949 whole entry, looked up): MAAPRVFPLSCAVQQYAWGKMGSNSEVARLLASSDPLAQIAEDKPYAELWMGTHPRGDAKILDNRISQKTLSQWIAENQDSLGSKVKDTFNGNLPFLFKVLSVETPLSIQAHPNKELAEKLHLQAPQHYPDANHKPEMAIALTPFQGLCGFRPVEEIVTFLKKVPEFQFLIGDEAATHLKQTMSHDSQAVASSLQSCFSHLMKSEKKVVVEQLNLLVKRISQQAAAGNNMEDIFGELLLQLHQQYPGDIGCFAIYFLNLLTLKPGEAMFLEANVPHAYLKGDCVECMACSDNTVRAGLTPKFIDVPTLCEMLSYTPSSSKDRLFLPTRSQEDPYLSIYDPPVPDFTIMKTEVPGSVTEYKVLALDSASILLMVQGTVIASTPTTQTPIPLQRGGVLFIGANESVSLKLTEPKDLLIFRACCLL
Consider `CCCCN(CC)c1nc(N)c2c(N)nc(OCC)cc2c1C#N`, for which the inhibition was 37.5%.

With `CNC(=O)/C(C#N)=C/c1ccc(-c2ccc(OC)cc2[N+](=O)[O-])o1`, the inhibition was 28.2%. As for `COC(=O)[C@@]1(Cc2ccc(F)cc2)[C@H]2c3cc(C(=O)N4CCCC4)n(CCO)c3C[C@H]2CN1C(=O)c1ccccc1`, the inhibition was 1.6%. For the compound `O=C(Nc1nc(-c2ccc(Oc3ccccc3)cc2)cs1)C1=COCCO1`, the inhibition is 19.1%. On to `O=C(Cc1ccccc1F)OCC(=O)N1CCN(C(=O)c2ccco2)CC1`, for which the inhibition is -7.8%. On to `O=c1c(O[C@@H]2O[C@H](CO)[C@H](O)[C@H](O)[C@H]2O)c(-c2ccc(O)c(O)c2)oc2cc(O)cc(O)c12`, for which the inhibition was 61.3% (active).

Consider `CSCC[C@H](NC(=O)c1cc([N+](=O)[O-])ccc1Cl)c1nc2ccccc2[nH]1`, for which the inhibition was 16.7%. Turning to `CCn1nc(CC(=O)Nc2nnc(CC(=O)N3CCOCC3)s2)c2ccccc2c1=O`, the inhibition is 5.5%. With `CC(C)C(=O)NCCc1nc2ccccc2n1CCOc1ccccc1`, the inhibition is -1.6%. Under `COc1ccc2c(c1)-c1nc(N)sc1CC2` stands 73.3% (active); under `CN=c1scc(C)n1/N=C/c1ccc(O)cc1O`, -4%; under `Cc1cccnc1Nc1nc(-c2ccc(O)cc2)cs1`, -10.5%.

Turning to `CCc1ccccc1N(C(=O)Cn1nnc2ccccc21)C(C(=O)NCCOC)c1ccco1` (stereo not drawn), the inhibition was 3.9%. For the compound `COc1cccc(/C=N/NC(=O)C(=O)N/N=C/c2cccc(OC)c2OC)c1OC`, the inhibition is -0.6%. Consider `C/C(=C\C(=O)O)C(=O)Nc1nccs1`, for which the inhibition is -3.3%.

For the compound `COc1cc(C(=O)NNC(=S)Nc2ccc(S(N)(=O)=O)cc2)cc(OC)c1OC`, the inhibition was 56.6% (active). Take `COc1ccc(NC(=O)COC(=O)C(CC(C)C)N2C(=O)C3CC=CCC3C2=O)cc1Cl` (stereo not drawn): the inhibition was 16.5%. Under `CC1CCN(C(=O)c2ccc(SCc3ccccc3F)c([N+](=O)[O-])c2)CC1` stands 20%; under `Cc1nn(-c2cc(N3CCCCC3)ccc2N)c(=O)c2ccccc12`, 25.5%. On to `COC(=O)C(C(=O)OC)=C(/C=C/C=C/N(C)C)N(C)C`, for which the inhibition is 2.5%. On to `COC(=O)C1Sc2[nH]c(=O)sc2C2c3ccccc3OC(=O)C12` (stereo not drawn), for which the inhibition is 10.6%.

With `CC(Sc1sc(=S)sc1SC(C)C(=O)O)C(=O)O` (stereo not drawn), the inhibition is -15.4%. Under `C[n+]1ccc(/C=C/c2ccccc2O)c2ccccc21` stands 12.3%; under `O=C1N=C(N2CCCCC2)SC1=C1CCCC1`, 1.2%; under `CN=c1scc(-c2ccccc2F)n1/N=C/c1ccc(O)c(O)c1O`, 70.6% (active). In the case of `O=S1(=O)Nc2c(ccc3cccnc23)-c2ccccc21`, the inhibition is 62% (active). Regarding `COc1ccc(S(=O)(=O)NC(CC(=O)NCCc2ccc(OC)c(OC)c2)C(C)C)cc1` (stereo not drawn), the inhibition is -5%.

Turning to `CC(=O)Nc1ccc(N(C(=O)Cn2nnc3ccccc32)C(C(=O)NC2CCCC2)c2ccc(O)c(O)c2)cc1` (stereo not drawn), the inhibition is 61.2% (active).

Regarding `COc1cc(NC(C(=O)Nc2cccc(C(C)=O)c2)c2ccccc2)cc(OC)c1OC` (stereo not drawn), the inhibition was 16.5%. `Cc1oc2cc(O)ccc2c(=O)c1Oc1ccccc1`: the inhibition is 9.2%. `CC(C)(C)Cc1nnc(NC(=O)Cc2ccc([N+](=O)[O-])cc2)s1`: the inhibition was -4.5%. Regarding `Cc1ccc(S(=O)(=O)NCc2ccc(/C=C(/C#N)C(=O)NCc3ccccc3)o2)cc1`, the inhibition is 58.4% (active). Take `O=C(CCc1ccccc1)Nc1cccc(NC(=O)CCc2ccccc2)c1`: the inhibition is 13.7%. Turning to `O=C(CN1C(=O)c2ccccc2C1=O)Nc1cccc(S(=O)(=O)Nc2ccccc2Cl)c1`, the inhibition was 12.3%. Take `O=[N+]([O-])c1c(NCCCO)cc(Sc2ccc(Cl)cc2)c2nonc12`: the inhibition was 50.2% (active). On to `Nc1nnc(SCc2ccccc2F)n1-c1ccccc1`, for which the inhibition is 3.6%.

For `CCOc1ccc(NC(=S)Nc2cc(-c3ccccc3)[nH]n2)cc1`, the inhibition is 35.1%. For `O=c1nc(Nc2ccc(OCc3ccccc3)cc2)sc2ncccc12`, the inhibition is 3%.

Take `O=C(COC(=O)c1cnccn1)NCc1ccc2c(c1)OCO2`: the inhibition was -15.9%.

For the compound `CCn1nnnc1SCC(=O)Nc1cc(OC)cc(OC)c1`, the inhibition was 2.1%.

On to `CCOC(=O)c1ccc(-n2c(N)c(C(=O)NCC3CCCO3)sc2=S)cc1` (stereo not drawn), for which the inhibition was 31.5%. Under `O=C(CN1C(=O)COc2ccccc21)NCCCN1CCN(Cc2ccccc2)CC1` stands 4.6%; under `COc1ccc(N2CCC(CNC(=S)Nc3cccc(OC)c3)C2)cc1` (stereo not drawn), 29.7%. With `CCC(C)(C)n1nnnc1C(c1cc2cc(C)ccc2[nH]c1=O)N1CCCc2ccccc21` (stereo not drawn), the inhibition is 44.4%.

As for `O=C(CSc1nc2ccccc2s1)CSc1nc2ccccc2s1`, the inhibition is 7.7%. Consider `O=C(Oc1ccc(C(=S)N2CCOCC2)cc1)c1ccc(Br)cc1`, for which the inhibition is 5.3%.

With `CCC(C)(C)n1nnnc1C(c1ccc(O)cc1)N1CCc2ccccc2C1` (stereo not drawn), the inhibition is 12.2%. Turning to `CC[n+]1c(C)sc2c3ccsc3ccc21`, the inhibition is 66.7% (active).

For the compound `Cc1ccc(NCCC(=O)c2cccc([N+](=O)[O-])c2)cc1`, the inhibition is 43.5%. On to `COc1ccc(-c2csc(NC(=O)c3cc(=O)c4ccccc4o3)n2)cc1OC`, for which the inhibition is -9.2%. Under `C=CC[n+]1c(/C=C2\C=Cc3cc(C)ccc3N2CC)ccc2ccccc21` stands 16.7%; under `CCOc1cc(CNc2ccc3[nH]c(=O)[nH]c3c2)ccc1OCC(=O)NC(C)(C)C`, 75% (active); under `CC(C)c1nc(CN2CCCCC2)cc(=O)[nH]1`, 8.6%. Take `O=[N+]([O-])c1cc(-c2cnc3ccccc3n2)ccc1Oc1ccc(Cl)cc1`: the inhibition was 5.9%. For the compound `O=C1Nc2ccccc2C(O)(C(=O)NCc2ccco2)N1c1ccccc1` (stereo not drawn), the inhibition was 1.5%.

As to `CC(=O)c1c(C)[nH]c(C(=O)O)c1C`, the inhibition is 13.6%.

Consider `Cc1nc(C)c(C(=O)NNC(=O)c2ccc(Br)cc2)s1`, for which the inhibition was 6.9%.

`O=C(NC(Nc1ncccn1)C(=O)c1ccccc1)c1ccccc1` (stereo not drawn): the inhibition is -2%. Take `CC(CSc1nnnn1-c1ccccc1)Cn1c(N2CCCC2)nc2c1c(=O)[nH]c(=O)n2C` (stereo not drawn): the inhibition was 1.7%. Consider `O=C(O)c1ccc(-c2nc(-c3ccc(Cl)c(Cl)c3)cs2)cc1`, for which the inhibition is -3.3%.

As to `CNC[C@H](O)c1ccc(O)c(O)c1`, the inhibition was 63.2% (active).

For `C/C(=N\Nc1nc(N2CCOCC2)nc(N2CCOCC2)n1)c1cccc([N+](=O)[O-])c1`, the inhibition is -11.8%.

Consider `CCOC(=O)C1=C(C)NC(=O)NC1c1c(C)nn(-c2ccccc2)c1Cl` (stereo not drawn), for which the inhibition was 53.9% (active).

Take `Cc1ccc(P(=O)(CO)c2ccc(C)cc2)cc1`: the inhibition is -12%.

Consider `CCC(C)(C)c1ccc(OCCN2C(=O)NC(C)(C)C2=O)cc1`, for which the inhibition is 7.4%. Under `CCCCn1c(SCC(=O)NCc2cccs2)nc2c1c(=O)n(C)c(=O)n2C` stands 9%. Consider `N#Cc1cccc(N=Cc2c(O)ccc3ccccc23)c1`, for which the inhibition was 39.3%. Consider `O=[N+]([O-])c1ccc(-c2cn(-c3ccccc3)c(=S)[nH]2)cc1`, for which the inhibition is -1.9%. As for `O=C1CCCC/C1=C/Nc1ccc2c(c1)OCO2`, the inhibition was -14.5%. Under `O=[N+]([O-])c1cc([N+](=O)[O-])c2c(=Nc3ccccc3)n(-c3ccccc3)n(O)c2c1` stands 10.6%; under `Cn1cc2cc(NC(N)=S)ccc2n1`, 1.7%; under `COc1cc(OC)c(-c2c3cc(O)c(=O)cc-3oc3cc(O)c(O)cc23)cc1OC`, 73.9% (active).

`COc1ccc(N(C)C(=S)Nc2ccc3nc(C)c(C)nc3c2)cc1`: the inhibition is 53.7% (active). As for `Cc1sc(/N=C/c2c(O)ccc3ccccc23)c(C#N)c1C`, the inhibition is -6%. Turning to `Cc1cc2oc(=O)cc(CN3CCCc4ccccc43)c2cc1C`, the inhibition was -11.2%.

With `COc1cccc(CNC(=O)CCC2CCCN(C3CCOCC3)C2)c1` (stereo not drawn), the inhibition was 5.9%.

For the compound `CCN(CC)c1ccc(/C=N/Nc2nc3ccccc3[nH]2)c(O)c1`, the inhibition was 29.1%. Consider `O=C(C1CC1)N1N=C(C2CCCCC2)CC1(O)C(F)(F)F` (stereo not drawn), for which the inhibition is 6.9%. Consider `c1ccc(Cc2nnc3sc(-c4cccs4)nn23)cc1`, for which the inhibition is 8.2%. Under `Cc1ccc(S(=O)(=O)/N=C2/C=C(C3C(=O)CC(C)(C)CC3=O)C(=O)c3ccccc32)cc1` stands 9.6%; under `CCn1c(SCC(=O)N2CCCC2)nc2c(c1=O)SC(C)C2` (stereo not drawn), 0.5%. Turning to `Nc1cnn(Cc2ccccc2F)c1`, the inhibition was 18.2%.

Consider `N#CC(=C1CCCC1)c1nc(-c2cc3ccccc3oc2=O)cs1`, for which the inhibition was 1.4%. On to `CC(C)(C)C1=CC(=Nc2ccccc2N)C=C(C(C)(C)C)C1=O`, for which the inhibition was -7.3%.

With `COc1cc(/C=N/Nc2nc(N3CCCC3)nc(N3CCCC3)n2)ccc1O`, the inhibition was 7.9%. Under `CC(/C=N/NC(=O)CSc1nc(C)cc(C)n1)=C\c1ccccc1` stands 16.1%. Take `CC1(C)C2CCC1(CS(=O)(=O)N1CCOCC1)C(=O)C2` (stereo not drawn): the inhibition was 7.9%. As to `Cc1c(Cc2ccccc2)c(=O)oc2c(O)c(O)ccc12`, the inhibition was 77.6% (active). With `COc1ccc(C2=C(N)c3ccccc3C2=O)cc1`, the inhibition was 3.9%. With `O=C1C(=O)c2c(C(=O)c3ccccc3)coc2-c2ccccc21`, the inhibition is 73.4% (active). For `COc1cc2c(=O)c(-c3ccc(O)cc3)coc2cc1OC1OC(CO)C(O)C(O)C1O` (stereo not drawn), the inhibition was 3.2%. With `COc1ccc(C2(c3ccc(OC(C)=O)cc3OC(C)=O)CC(c3ccccc3)NC(=S)N2)cc1` (stereo not drawn), the inhibition was 63.8% (active). Under `CCC(=O)NC(c1cccs1)c1ccc2cccnc2c1O` (stereo not drawn) stands 33.8%; under `O=C(CSc1nnc2ccccn12)NNC(=O)c1ccccc1`, -2.1%.

As to `CC1CC1C(=O)Nc1cc(S(=O)(=O)N2CCOCC2)ccc1N1CCCC1` (stereo not drawn), the inhibition is -3.9%. For `CS(=O)(=O)c1ccc2nc(NC(=O)CCC(=O)c3cccs3)sc2c1`, the inhibition is -8.5%. Turning to `COc1ccccc1/C=N/NC1=NCCCCC1`, the inhibition is 2.7%. On to `COc1cc(/C=N/Nc2ccccn2)ccc1OCC(C)C`, for which the inhibition was -6.3%. As for `O=C(/C=C/c1ccc(S(=O)(=O)NCc2ccco2)cc1)NCc1cccc(Cl)c1`, the inhibition is 0.4%. Under `Cc1ccc(C(=O)NC(=S)Nn2cnnc2)cc1` stands 12.4%; under `O=C(NC(=S)Nc1cccc2cnccc12)c1ccccc1`, 22.7%; under `COC(=O)c1sc(=S)n(-c2cc(F)ccc2F)c1N`, 55.8% (active). Turning to `CCOC(=O)N1CCN(CCC(=O)c2ccc(Cl)cc2)CC1`, the inhibition was 57.4% (active).

In general, inhibition refers to the change of the read-out against control, counted positive when it falls.
